Measurements: PubChem BioAssay
Activity calls are given as the source filed them.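 Rule for the calls, unless noted: active = fluorescence slope higher than the sample average by over 3 SD (cut at about -0.22 in these data, passing the limit was not always enough); inactive = the rest.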

Legend:
[1] = inhibitors of TNFa-induced NFkB p65 translocation, primary screen, imaging, HUVEC, MLSMR starter and 10KST1 sets (AID 438;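 active = inhibition above 20% together with a positive visual image hit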;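 note: compound added about 3h40 before a 20 min TNFalpha stimulation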;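 for inhibition: signal is the nuclear over cytoplasmic p65 intensity ratio per well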); settings: HUVEC TNFa-induced p65 nuclear translocation; cell count: measured here: nuclei count (cytotoxicity indicator), at 2.08 µM; inhibition: at 2 µM, stronger effect = higher value, 0% TNFa-plus-vehicle, 100% no-TNFa wells
[2] = inhibitors of mutant huntingtin aggregation, primary screen, imaging, exon1htt(103Q)mCFP cells, high-content imaging (AID 483;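 active = visual image review flags a hit and inhibition of aggregation exceeds 20%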;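 note: compound exposure lasted 3 days before fixation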;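 for nuclei count: percent of the per-plate median nuclei count of sample wells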); settings: exon1htt(103Q)mCFP cell line, aggregate imaging, at 2 µM; inhibition of aggregation: stronger effect = higher value; nuclei count: measured here: cell count, toxicity
[3] = inhibitors of E-selectin induction by TNFa, primary screen, imaging, HUVEC, immunofluorescence, MLSMR starter and 10KST1 sets (AID 487;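 active = visually confirmed hit in the image check and inhibition above 20%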;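 for inhibition: signal is fraction of cell area covered by stained E-selectin grains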;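 for nuclei count: 100% = median nuclei count of all wells on the same plate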); settings: HUVEC TNFalpha-induced E-selectin immunofluorescence imaging, at 2 µM; inhibition: stronger effect = higher value; nuclei count: measured here: cell number, toxicity
[4] = target: Voltage-gated potassium channel subunit beta-2 (Rattus norvegicus) (UniProt P62483); experiment: KvBeta enzyme negative modulators, primary screen, biochemical, NADPH fluorescence (AID 622); settings: recombinant KvBeta, 4-cyanobenzaldehyde reduction, at 10 µM, stronger effect = higher value;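 note: slope of raw intensity against log time taken from 70 to 1610 s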
[5] = target: Voltage-gated potassium channel subunit beta-2 (Rattus norvegicus) (UniProt P62483); experiment: KvBeta positive modulators, primary screen, biochemical, NADPH fluorescence (AID 623;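 active = NADPH fluorescence slope more negative than the mean of all samples by about 3 SD, 99.7% confidence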;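 note: fluorescence intensity change per second fitted from 20 to 320 s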); settings: Recombinant KvBeta, NADPH fluorescence decrease slope, 10 min; at 10 µM; stronger effect = lower value
[6] = target: Alpha-2C adrenergic receptor (Homo sapiens) (UniProt P18825); experiment: modulators of alpha2C/GIRK thallium flux, primary screen, cell-based, HEK293 alpha2C/GIRK1/2 (AID 624;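 active = fluorescence slope after compound addition differing from the mean of all screened samples at 99.7% confidence, in either direction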;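 note: slope of fluorescence ratio to pre-addition baseline per second over 15 to 24 s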); settings: thallium flux BTC fluorescence, at 10 µM, actives lie on both sides
[7] = inhibitors of Sendai virus-induced IRF3 signaling, primary screen, TLR/RLR signaling modifier project, cell-based, Sendai virus stimulus, luciferase, 10K MLSCN set (AID 602276;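 active = inhibition at or above 50% at 10 µM; inactive = inhibition below 50%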;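 note: firefly luciferase from ISG56 promoter only with Renilla not read in this screen; 0% = Sendai virus plus DMSO and 100% = medium plus DMSO without virus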); settings: HEK293 RL24 IRF3 luciferase reporter, at 10 µM, stronger effect = higher value
[8] = inhibitors of poly I:C-induced TLR3 signaling, primary screen, cell-based, poly I:C stimulus, luciferase, 10K MLSCN set (AID 602277;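 active = inhibition of the reporter signal at or above 50%; inactive = inhibition below 50%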); settings: HEK293-TLR3 RL24 IRF3 luciferase reporter, at 10 µM, stronger effect = higher value

Sequence of Alpha-2C adrenergic receptor (Homo sapiens) (P18825 whole entry, looked up): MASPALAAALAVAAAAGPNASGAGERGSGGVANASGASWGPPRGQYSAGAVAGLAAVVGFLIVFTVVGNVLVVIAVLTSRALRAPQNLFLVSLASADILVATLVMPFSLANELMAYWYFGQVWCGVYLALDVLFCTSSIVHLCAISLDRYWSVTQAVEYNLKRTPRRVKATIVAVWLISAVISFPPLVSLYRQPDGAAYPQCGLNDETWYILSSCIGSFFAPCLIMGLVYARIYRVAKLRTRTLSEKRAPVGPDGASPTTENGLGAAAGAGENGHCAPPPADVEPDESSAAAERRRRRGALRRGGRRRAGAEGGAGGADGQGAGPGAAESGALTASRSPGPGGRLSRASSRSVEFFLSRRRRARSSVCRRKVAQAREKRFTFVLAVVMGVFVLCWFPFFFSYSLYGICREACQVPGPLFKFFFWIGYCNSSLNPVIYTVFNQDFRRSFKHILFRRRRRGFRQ
Sequence of Voltage-gated potassium channel subunit beta-2 (Rattus norvegicus) (P62483 whole entry, looked up): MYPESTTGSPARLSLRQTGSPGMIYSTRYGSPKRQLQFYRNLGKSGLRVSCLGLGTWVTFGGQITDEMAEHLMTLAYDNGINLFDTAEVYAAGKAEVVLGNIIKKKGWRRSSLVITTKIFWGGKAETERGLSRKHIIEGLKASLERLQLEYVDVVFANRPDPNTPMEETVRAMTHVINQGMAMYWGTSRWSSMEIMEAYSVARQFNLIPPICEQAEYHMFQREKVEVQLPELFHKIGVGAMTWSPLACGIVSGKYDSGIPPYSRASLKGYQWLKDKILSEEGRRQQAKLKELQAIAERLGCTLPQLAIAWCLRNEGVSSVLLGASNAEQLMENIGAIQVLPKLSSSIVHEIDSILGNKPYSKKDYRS

| SMILES | cell count [1] | inhibition [1] | inhibition of aggregation [2] | nuclei count [2] [%] | inhibition [3] | nuclei count [3] [%] | fluorescence slope [4] | NADPH fluorescence slope [5] | slope [6] | inhibition [7] | inhibition [8] |
| --- | --- | --- | --- | --- | --- | --- | --- | --- | --- | --- | --- |
| O=C(COc1ccccc1Cl)NCCCN1CCOCC1 | 458 | 5.4% (inactive) | 0% (inactive) | 117 | -11.3% (inactive) | 126 | -0.509 (inactive) | -5.8e-05 (inactive) | 0.00528 (inactive) | 10.2% (inactive) | 18.2% (inactive) |
| COc1cc(C2N3CC4(C)CN2CC(C)(C3)C4)ccc1O (centres undefined) | 309 | -4.3% (inactive) | 15.8% (inactive) | 74.7 | -33.6% (inactive) | 100 | -0.345 (inactive) | -5.2e-07 (inactive) | 0.0063 (inactive) | 0.715% (inactive) | 25.8% (inactive) |
| CCOc1ccc(-c2cn(S(=O)(=O)c3cccc4nsnc34)nc2N)cc1 | 316 | -6.1% (inactive) | 8% (inactive) | 107 | -29.1% (inactive) | 66.8 | -0.484 (inactive) | -3.8e-05 (inactive) | 0.00478 (inactive) | 10.6% (inactive) | 28.6% (inactive) |
| COC(=O)c1ccccc1NC(=O)c1ccc(COc2ccccc2)o1 | 845 | -8.3% (inactive) | 6.6% (inactive) | 113 | -19.3% (inactive) | 114 | -0.63 (inactive) | -3.5e-05 (inactive) | 0.00572 (inactive) | -25.9% (inactive) | -60.3% (inactive) |
| CCn1c(Cc2ccccc2)nnc1SCC(=O)Nc1ccc(N2CCOCC2)c(Cl)c1 | 427 | 0.3% (inactive) | -13.2% (inactive) | 108 | -56.2% (inactive) | 168 | -0.441 (inactive) | -6.7e-06 (inactive) | 0.00559 (inactive) | 14% (inactive) | 5.26% (inactive) |
| O=C(c1ccco1)N1CCN(C2=NS(=O)(=O)c3ccccc32)CC1 | 596 | -18.6% (inactive) | -11.3% (inactive) | 105 | -3% (inactive) | 104 | -0.463 (inactive) | -1.3e-05 (inactive) | 0.00424 (inactive) | 4.61% (inactive) | 31.2% (inactive) |
| CC1CCC(NC(=O)Cn2ncc3ccccc32)CC1 (centres undefined) | 728 | -3.7% (inactive) | -13.1% (inactive) | 118 | -59.2% (inactive) | 106 | -0.577 (inactive) | -4.8e-05 (inactive) | 0.00746 (inactive) | -43.1% (inactive) | -111% (inactive) |
| CN1CCN(C(=O)c2ccc(CS(=O)(=O)c3c(Cl)cccc3Cl)o2)CC1 | 652 | -0.5% (inactive) | 11.9% (inactive) | 96.9 | -24.1% (inactive) | 137 | -0.515 (inactive) | -2.9e-05 (inactive) | 0.00604 (inactive) | 16.8% (inactive) | 24.4% (inactive) |
| COc1ccc(CCNS(=O)(=O)c2ccc3oc(C(=O)O)c(C)c3c2)cc1OC | 612 | -11.4% (inactive) | 3.9% (inactive) | 107 | -32% (inactive) | 114 | -0.444 (inactive) | 6.2e-05 (inactive) | 0.00543 (inactive) | 12.5% (inactive) | 21.9% (inactive) |
| CCOC(=O)N1CCN(c2cc(=O)n(-c3cccc(Br)c3)c(=O)[nH]2)CC1 | 532 | -10.1% (inactive) | 0.9% (inactive) | 55.8 | -13.2% (inactive) | 89.5 | -0.564 (inactive) | -2e-05 (inactive) | 0.00721 (inactive) | -10.2% (inactive) | 15.4% (inactive) |
| COC(=O)COc1cccc(NC(=O)COc2ccccc2)c1 | 349 | -2.7% (inactive) | -0.4% (inactive) | 115 | -94.8% (inactive) | 104 | -0.336 (inactive) | 3.4e-07 (inactive) | 0.00642 (inactive) | 1.13% (inactive) | 20.7% (inactive) |
| CCOC(=O)C1CCCN(c2c(N3CCN(c4ccccn4)CC3)c(=O)c2=O)C1 (centres undefined) | 631 | 6.9% (inactive) | 11.3% (inactive) | 98.8 | -5.4% (inactive) | 132 | -0.503 (inactive) | -3.5e-05 (inactive) | 0.00587 (inactive) | 3.88% (inactive) | 27.8% (inactive) |
| CCCCOc1ccc(C(=O)N2CCC(C)CC2)cc1 | 323 | 7.9% (inactive) | -8.4% (inactive) | 99.9 | -13.8% (inactive) | 87 | -0.434 (inactive) | -5.1e-05 (inactive) | 0.00442 (inactive) | -4.61% (inactive) | -21% (inactive) |
| O=C(c1cc(-c2cccc(O)c2)on1)N1CCN(C(c2ccccc2)c2ccccc2)CC1 | 787 | 3.2% (inactive) | -5.2% (inactive) | 96.8 | -70.7% (inactive) | 116 | -0.601 (inactive) | -3.2e-05 (inactive) | 0.00689 (inactive) | 11% (inactive) | 25.8% (inactive) |
